Source: PubChem BioAssay (Broad Institute)
aSyn 5UTR act: Activators via SNCA 5'UTR binding, MLPCN; activity score, % (tested at 7.5 µM), hits read low; actives 7.1% (n = 300,000); alpha-synuclein 5'UTR reporter, activators screen; in the data active = activity score below about -60%
Large screens that a line does not name were inactive. These entries were drawn from the full list.

COc1ccc2cc(C(=O)N3CCC(Cc4ccccc4)CC3)[nH]c2c1	aSyn 5UTR act -77
Cc1ccc(NC(=S)NC2CCCCC2)cc1S(=O)(=O)N(C)C	aSyn 5UTR act -65
CC(=O)c1ccc(NC(=S)NCCc2cccc(Cl)c2)cc1	aSyn 5UTR act -178.7
O=C(Nc1ccc(N2CCN(C(=O)c3cccs3)CC2)cc1)c1ccc([N+](=O)[O-])o1	none
COc1ccc(-c2coc3cc(OC)cc(OC)c3c2=O)cc1	aSyn 5UTR act -166.2
Cc1[nH]c2ccccc2c1-c1nc2ccccc2[nH]1	aSyn 5UTR act -78.5
O=S(=O)(Nc1cccc(-c2ccc(N3CCCCCC3)nn2)c1)c1ccc(F)cc1	aSyn 5UTR act -145.9
Cc1nc2nc(N)nn2c(C)c1C/C=C/c1ccccc1	none
N=c1oc2cc(O)ccc2cc1C(=O)Nc1ccc(Cl)cc1	aSyn 5UTR act -126
N#Cc1ccccc1NC(=O)c1ccc(-c2ccccc2Cl)o1	aSyn 5UTR act -128.3
O=C(Nc1ccc(Cl)cc1Cl)c1ccc2c(=O)n3c(nc2c1)CCC3	aSyn 5UTR act -159
COc1ccc(C(=O)O/N=C(\N)c2ccccc2)cc1OC	aSyn 5UTR act -180.0
c1ccc(N2CCN(c3cnc4ccccc4n3)CC2)cc1	aSyn 5UTR act -77
CC(=O)c1c(C)[nH]c(C(=O)Nc2nc(C)cs2)c1C	none
CC(C)(C)C(=O)N1CCN(c2nc3ccc(Br)cc3s2)CC1	aSyn 5UTR act -164
CC(C)Oc1ccccc1C1CC(=O)Nc2cc3c(cc21)OCCO3 (configuration not stated)	none
Cc1cc(C)n(-c2nnc3c4ccccc4n(C)c3n2)n1	aSyn 5UTR act -69
CN(C)S(=O)(=O)c1cccc(NC(=S)N/N=C/c2cc(Br)ccc2O)c1	none
c1ccc(C2=Nc3ccccc3NC(c3ccccc3)C2)cc1 (configuration not stated)	aSyn 5UTR act -178
CN1N=C2c3ccccc3CCC2C1c1ccc(F)cc1 (configuration not stated)	aSyn 5UTR act -110
Cc1ccn(-c2cc(O)c(-n3ccc(C)n3)cc2O)n1	aSyn 5UTR act -85
COC(=O)c1ccc(/C=C/C(=O)c2cccc(OC)c2)cc1	aSyn 5UTR act -71
COc1cccc(NC(=O)NC2CCCCCCC2)c1	aSyn 5UTR act -132
O=C(Nc1ccc(Br)cc1)Nc1ccccc1F	aSyn 5UTR act -232.1
COc1c(O)ccc(/C=N/NC(=O)c2ccc3c(c2)OCCO3)c1[N+](=O)[O-]	aSyn 5UTR act -110
COc1cc(O)oc1C=Nc1ccc(Cl)cc1	aSyn 5UTR act -64
CC(=O)c1ccc(NC(=O)C2CCN(S(=O)(=O)c3cccs3)CC2)cc1	aSyn 5UTR act -80
COCCNC(=O)/C(C#N)=C/c1ccc(OCc2ccc(F)cc2)cc1	aSyn 5UTR act -73
C/C(=N\Nc1cccc([N+](=O)[O-])c1)c1ccccc1O	aSyn 5UTR act -166
Cc1nn(CCOc2ccccc2)c(=O)n1-c1c(F)cccc1F	aSyn 5UTR act -108
O=C(Nc1nnc(CCc2ccccc2)s1)c1cccc(F)c1	aSyn 5UTR act -103
COc1ccc(C)cc1NS(=O)(=O)c1ccc(NC(=O)CN(c2cc([N+](=O)[O-])ccc2C)S(C)(=O)=O)cc1	none
CCCCOC(=O)c1cc(-c2ccc(/C=N/n3cnnc3)o2)ccc1Cl	aSyn 5UTR act -74.2
Cc1nc(-c2noc(-c3ccc(Cl)cc3)n2)c(C(F)(F)F)o1	aSyn 5UTR act -103
Cc1ccccc1OCc1nc(-c2ccc(NC(=O)c3cccs3)cc2)no1	aSyn 5UTR act -276.5
Cc1ccccc1Nc1c(-c2ccc(N3CCOCC3)cc2)nc2cnccn12	aSyn 5UTR act -67
CCc1nc(C)c(C(=O)N2CCCC(C(=O)Nc3cccc(-c4cccc(C)c4)c3)C2)o1 (configuration not stated)	aSyn 5UTR act -77
c1ccc(-c2ccc(-c3csnn3)cc2)cc1	aSyn 5UTR act -131
Cc1cccn2c(=O)c3cc(C(=O)NCC4CCCO4)c(=N)n(CCc4ccccc4)c3nc12 (configuration not stated)	aSyn 5UTR act -100.8
O=c1nc2sc3ccccc3n2c(=O)n1-c1ccc(Cl)cc1	aSyn 5UTR act -188.6
C(=N\NCc1ccccc1)/c1ccc2nccnc2c1	aSyn 5UTR act -106.3
CC(=O)c1ccc(NC(=O)C(C)NCc2ccccc2Cl)cc1 (configuration not stated)	aSyn 5UTR act -78
O=C(N/N=C/c1ccnc2ccccc12)c1ccccc1O	aSyn 5UTR act -61.9
N/C(=N\OC(=O)c1cccs1)c1cccc(Br)c1	aSyn 5UTR act -128.2
CN(C)c1ccc(CNc2nc3ccccc3s2)cc1	none
COc1ccc(C2=NN(C(C#N)c3ccc(OC)cc3)C(c3ccccc3)C2)cc1 (configuration not stated)	aSyn 5UTR act -250
CCOc1ccc(-c2cn(-c3ccc(OC)cc3)c(SC)n2)cc1	aSyn 5UTR act -146.5
CC(C)(C)c1ccc(/C=C(\c2nc3ccccc3[nH]2)S(=O)(=O)c2ccccc2)cc1	aSyn 5UTR act -78
Oc1c(N=NC(=S)Nc2ccccc2F)c2ccccc2n1Cc1ccccc1F	none
Cc1cccc(/C=N/NC(=O)c2c(-c3ccccc3)noc2C)c1O	none
CCC(=O)C1CCCN(C(=O)c2ccc3nc(-c4cccc(OC)c4)oc3c2)C1 (configuration not stated)	aSyn 5UTR act -85
Oc1ccccc1-c1cc(-c2ccco2)[nH]n1	aSyn 5UTR act -256
CCn1nc(C(=O)Nc2ccc(C)c(C)c2)c(Cl)c1Cl	aSyn 5UTR act -91
COc1ccc(C(=O)/C=C/c2ccc(OC)cc2OC)c(O)c1	aSyn 5UTR act -283.0
O=C(Cc1ccccn1)c1ccc(F)cc1	aSyn 5UTR act -64.4
O=C(Cc1ccccc1)Nc1nc(-c2cccs2)cs1	aSyn 5UTR act -136.1
CCc1ccc(NC(=O)C(=O)NCc2ccccn2)cc1	aSyn 5UTR act -144
C=C1C(=O)O[C@@H]2C[C@@H](C)[C@@H]3C=CC(=O)[C@@]3(C)[C@@H](OC(C)=O)[C@H]12	none
C/C(=N\NC(=O)c1cc(-c2cccnc2)nc2ccccc12)c1ccccc1O	none
COc1ccc(-c2csc(N(C)C(=O)c3ccco3)n2)cc1	aSyn 5UTR act -182
COc1ccc(-c2nn(-c3ccccc3)cc2/C=N/N2C(=O)CSC2=S)cc1	aSyn 5UTR act -83
O=C(Nc1ccccc1)c1csc(-c2ccccc2)n1	aSyn 5UTR act -170.2
O=C(Nc1ccc(Br)cc1Cl)c1ccc2c(=O)n3c(nc2c1)CCC3	aSyn 5UTR act -190
CCCn1nc(NC(=O)COC)c2cc3cc(C)ccc3nc21	aSyn 5UTR act -96
N/C(=N\OC(=O)/C=C/c1ccccc1)c1cccnc1	aSyn 5UTR act -159
CCCc1nn(C)c(C(=O)Nc2ccccc2)c1Cl	aSyn 5UTR act -98
O=C(NCC1CCCO1)c1c(O)c2c([nH]c1=O)CCCC2 (configuration not stated)	aSyn 5UTR act -112.4
O=C(NCCO)c1ccc2c3n(nc2c1)-c1ccccc1CO3	aSyn 5UTR act -104.6
COC(=O)c1sc(NC(=S)NC(=O)c2ccccc2Cl)nc1C	aSyn 5UTR act -145.9
Cc1cccc(-c2cccc(NC(=O)C3CCCN(C(=O)c4csc(C)n4)C3)c2)c1 (configuration not stated)	aSyn 5UTR act -70
Cc1ccc(N=Cc2sccc2C)cc1C	aSyn 5UTR act -111
N#Cc1c(/N=C/c2cc(Br)cs2)sc2c1CCC2	aSyn 5UTR act -190
O=C(Cc1cccs1)N/N=C/C(Cl)=C/c1ccccc1	aSyn 5UTR act -192
CSc1nc(N(C)NC(=O)c2ccc(F)cc2)c2ccccc2n1	none
CN(c1ccc(C(=O)Nc2cccc(O)c2)cc1)S(=O)(=O)c1ccccc1	aSyn 5UTR act -105
O=C(COc1ccccc1)Nc1ccc2c(c1)nc1n2CCOC1	aSyn 5UTR act -85
N=c1oc2ccccc2cc1C(=O)Nc1cccc(F)c1	aSyn 5UTR act -122
CCc1nnc(NC(=O)c2csc3c2CCC(C)C3)s1 (configuration not stated)	aSyn 5UTR act -67
CCSc1nnc(NC(=O)/C=C/c2ccco2)s1	aSyn 5UTR act -320.5
O=C(Nc1ccc(N2CCCC2)c(Cl)c1)c1ccc(Br)o1	aSyn 5UTR act -177.0
O/N=C(/CCc1ccccc1)c1ccc2c(c1)OCCO2	aSyn 5UTR act -120
